# Data from PMC5700166.
# Target: T1, GST-Aq-NF-kB (Amphimedon queenslandica, UniProt A9Y5G7 2-389)
# T1 sequence: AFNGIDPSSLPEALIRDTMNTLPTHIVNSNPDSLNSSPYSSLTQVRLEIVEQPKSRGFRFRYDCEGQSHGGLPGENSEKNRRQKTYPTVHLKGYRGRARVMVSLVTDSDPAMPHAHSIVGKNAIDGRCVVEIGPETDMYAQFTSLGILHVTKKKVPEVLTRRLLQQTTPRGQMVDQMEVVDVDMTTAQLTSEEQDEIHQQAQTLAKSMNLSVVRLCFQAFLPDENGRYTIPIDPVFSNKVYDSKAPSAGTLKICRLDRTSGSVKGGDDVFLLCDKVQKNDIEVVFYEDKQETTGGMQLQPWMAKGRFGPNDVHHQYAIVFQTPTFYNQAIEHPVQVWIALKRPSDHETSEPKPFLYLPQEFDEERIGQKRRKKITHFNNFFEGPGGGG
# Assay: protein-binding microarray (PBM); PBM: ~300 nM protein, 6 mM HEPES pH 7.8, 80 mM KCl, 0.5 mM EDTA, 0.5 mM EGTA, 6% glycerol, 35 ng/ul poly-dIdC, 1% milk, 1 h, room temperature; Ap Aiptasia and Nv Nematostella (sea anemones) / Co Capsaspora / Aq Amphimedon (sponge) / Dm Drosophila / Hu human; RHD is the Rel homology domain; high values mean tight binding
# Details: dsDNA, one strand shown
row,Sequence,binding signal [z-score]
1,CCGATTAACATCAGGTATTTTTATGATGTTAATCGGGTCTTGATTCGCTTGACGCTGCTG,2.77
2,CCGATTAACATCAGGTACTTCCATGATGTTAATCGGGTCTTGATTCGCTTGACGCTGCTG,2.23
3,CCGATTAACATCAGGGATCACCCTGATGTTAATCGGGTCTTGATTCGCTTGACGCTGCTG,5.65
4,CCGATTAACATCACGGACTTCCCTGATGTTAATCGGGTCTTGATTCGCTTGACGCTGCTG,5.45
5,CCGATTAACATCAGGAATTCACCTGATGTTAATCGGGTCTTGATTCGCTTGACGCTGCTG,4.83
6,CCGATTAACATCAGGGGAAGGGATGATGTTAATCGGGTCTTGATTCGCTTGACGCTGCTG,3.89
7,CCGATTAACATCAGGGAAGCCCATGATGTTAATCGGGTCTTGATTCGCTTGACGCTGCTG,3.64
8,CCGATTAACATCAGGCGAGTCCCTGATGTTAATCGGGTCTTGATTCGCTTGACGCTGCTG,4.31
9,CCGATTAACATCAAGGAAAACCCTGATGTTAATCGGGTCTTGATTCGCTTGACGCTGCTG,4.66
10,CCGATTAACATCACGGGACTTCCTGATGTTAATCGGGTCTTGATTCGCTTGACGCTGCTG,6.21
11,CCGATTAACATCACGGAAAGCCCTGATGTTAATCGGGTCTTGATTCGCTTGACGCTGCTG,4.35
12,CCGATTAACATCAGGAAAAACCCTGATGTTAATCGGGTCTTGATTCGCTTGACGCTGCTG,7.68
13,CCGATTAACATCAGGACAATCCCTGATGTTAATCGGGTCTTGATTCGCTTGACGCTGCTG,5.09
14,CCGATTAACATCAGGAAGTCCCATGATGTTAATCGGGTCTTGATTCGCTTGACGCTGCTG,4.99
15,CCGATTAACATCAAACCCCCCCCTGATGTTAATCGGGTCTTGATTCGCTTGACGCTGCTG,5.35
16,CCGATTAACATCAACTCCCCCCATGATGTTAATCGGGTCTTGATTCGCTTGACGCTGCTG,4.72
17,CCGATTAACATCAAAAAAAGTCCTGATGTTAATCGGGTCTTGATTCGCTTGACGCTGCTG,4.05
18,CCGATTAACATCAGGGGGTTACATGATGTTAATCGGGTCTTGATTCGCTTGACGCTGCTG,4.89
19,CCGATTAACATCAGGAAAACCCATGATGTTAATCGGGTCTTGATTCGCTTGACGCTGCTG,4.02
20,CCGATTAACATCAGGGGACAACCTGATGTTAATCGGGTCTTGATTCGCTTGACGCTGCTG,5.18
21,CCGATTAACATCAAGAGTTTCCCTGATGTTAATCGGGTCTTGATTCGCTTGACGCTGCTG,5.12
22,CCGATTAACATCACTAATTTCCCTGATGTTAATCGGGTCTTGATTCGCTTGACGCTGCTG,4.09
23,CCGATTAACATCAGAGAAGTCCCTGATGTTAATCGGGTCTTGATTCGCTTGACGCTGCTG,5.93
24,CCGATTAACATCATAATTCCCAATGATGTTAATCGGGTCTTGATTCGCTTGACGCTGCTG,2.84
25,CCGATTAACATCAATGGGAAAATTGATGTTAATCGGGTCTTGATTCGCTTGACGCTGCTG,3.05
